Assay results published in PubChem BioAssay AID1159580 (chemical genetic matrix, 2015).
The whole screen tested about 5,500 compounds, of which about 2,000 (36%) were called active. About 18% were inconclusive and are not listed. Rule as the data show it: active = normalized growth mostly below about 0.91 (no sharp cut-off); inconclusive = no clear call, values can overlap the other calls; inactive = mostly above about 0.92. This is one part of the list.

Test: chemical genetic growth profiling, strain panel (AID 1159580);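 also: tested at 20 µM; growth read once vehicle control cultures reached saturation at 30 °C; 1 = growth at the plate median or of vehicle wells; lower values mean less growth of the strain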
Settings: S. cerevisiae deletion strains, growth OD
[1] = locus YAR019C, strain CDC15, active compounds read low
[2] = locus YBL105C, strain PKC1, active compounds read low
[3] = locus YBR135W, strain CKS1, active compounds read low
[4] = locus YBR136W, strain MEC1, active compounds read low
[5] = locus YBR160W, strain CDC28, active compounds read low
[6] = locus YDL017W, strain CDC7, active compounds read low
[7] = locus YDL028C, strain MPS1, active compounds read low
[8] = locus YDL101C, strain DUN1, active compounds read low
[9] = locus YDL108W, strain KIN28, active compounds read low
[10] = locus YDL132W, strain cdc53, active compounds read low
[11] = locus YDL214C, strain PRR2, active compounds read low
[12] = locus YDR052C, strain DBF4, active compounds read low
[13] = locus YDR054C, strain cdc34, active compounds read low
[14] = locus YDR226W, strain ADK1, active compounds read low
[15] = locus YDR477W, strain SNF1, active compounds read low
[16] = locus YER123W, strain YCK3, active compounds read low
[17] = locus YER133W, strain GLC7, active compounds read low
[18] = locus YFL009W, strain cdc4, active compounds read low
[19] = locus YFL029C, strain CAK1, active compounds read low
[20] = locus YFR003C, strain YPI1, active compounds read low
[21] = locus YFR019W, strain FAB1, active compounds read low
[22] = locus YFR028C, strain CDC14, active compounds read low
[23] = locus YGR040W, strain KSS1, active compounds read low
[24] = locus YGR052W, strain FMP48, active compounds read low
[25] = locus YGR092W, strain DBF2, active compounds read low
[26] = locus YHR030C, strain SLT2, active compounds read low
[27] = locus YHR079C, strain IRE1, active compounds read low
[28] = locus YHR082C, strain KSP1, active compounds read low
[29] = locus YHR205W, strain SCH9, active compounds read low
[30] = locus YIL147C, strain SLN1, active compounds read low
[31] = locus YJL095W, strain BCK1, active compounds read low
[32] = locus YJL128C, strain PBS2, active compounds read low
[33] = locus YJL157C, strain FAR1, active compounds read low
[34] = locus YJR016C, strain ILV3, active compounds read low
[35] = locus YJR066W, strain TOR1 (second series), active compounds read low
[36] = locus YJR066W, strain TOR1, active compounds read low
[37] = locus YKL048C, strain ELM1, active compounds read low
[38] = locus YKL067W, strain YNK1, active compounds read low
[39] = locus YKL101W, strain HSL1, active compounds read low
[40] = locus YKL193C, strain SDS22, active compounds read low
[41] = locus YKL203C, strain TOR2, active compounds read low
[42] = locus YLR113W, strain HOG1, active compounds read low
[43] = locus YLR133W, strain CKI1, active compounds read low
[44] = locus YLR403W, strain SFP1, active compounds read low
[45] = locus YML070W, strain DAK1, active compounds read low
[46] = locus YMR001C, strain CDC5, active compounds read low
[47] = locus YMR205C, strain PFK2 (second series), active compounds read low
[48] = locus YMR277W, strain FCP1, active compounds read low
[49] = locus YNL006W, strain LST8, active compounds read low
[50] = locus YNL020C, strain ARK1, active compounds read low
[51] = locus YNL161W, strain CBK1, active compounds read low
[52] = locus YNL183C, strain NPR1, active compounds read low
[53] = locus YNL207W, strain RIO2, active compounds read low
[54] = locus YNL222W, strain SSU72, active compounds read low
[55] = locus YNL307C, strain MCK1 (second series), active compounds read low
[56] = locus YOL078W, strain AVO1, active compounds read low
[57] = locus YOL136C, strain PFK27, active compounds read low
[58] = locus YOR061W, strain CKA2, active compounds read low
[59] = locus YOR119C, strain RIO1, active compounds read low
[60] = locus YOR231W, strain MKK1, active compounds read low
[61] = locus YOR329C, strain SCD5, active compounds read low
[62] = locus YPL031C, strain PHO85, active compounds read low
[63] = locus YPL153C, strain RAD53, active compounds read low
[64] = locus YPL204W, strain HRR25, active compounds read low
[65] = locus YPL209C, strain IPL1, active compounds read low
[66] = locus YPL256C, strain CLN2, active compounds read low
[67] = locus YPR025C, strain CCL1, active compounds read low
[68] = locus YPR106W, strain ISR1, active compounds read low
[69] = locus YPR111W, strain DBF20, active compounds read low
[70] = strain NNK1, active compounds read low
[71] = strain TSCII, active compounds read low

Measured: normalized growth

Clc1ccccc1-c1csc(-c2cccnc2)n1
active: [8] 0.913 | [13] 0.848 | [15] 0.649 | [17] 0.565 | [23] 0.647 | [26] 0.591 | [31] 0.247 | [40] 0.88 | [41] 0.572 | [42] 0.694 | [48] 0.869 | [53] 0.86 | [59] 0.609 | [61] 0.902 | [62] 0.566 | [63] 0.563 | [64] 0.553 | [66] 0.774 | [71] 0.874
inactive: [1] 0.893 | [2] 0.934 | [3] 0.924 | [4] 0.929 | [5] 0.923 | [6] 0.928 | [7] 0.923 | [9] 0.924 | [10] 0.932 | [11] 0.822 | [12] 0.917 | [14] 0.931 | [16] 0.673 | [18] 0.932 | [19] 0.889 | [20] 0.93 | [21] 0.783 | [22] 0.939 | [24] 0.769 | [25] 0.541 | [27] 0.636 | [28] 0.894 | [29] 0.758 | [30] 0.922 | [32] 0.926 | [33] 0.773 | [34] 0.902 | [35] 0.686 | [36] 0.67 | [37] 0.968 | [38] 0.866 | [39] 0.9 | [43] 0.842 | [44] 0.662 | [45] 0.787 | [46] 0.913 | [47] 0.864 | [49] 0.913 | [50] 0.838 | [51] 0.919 | [52] 0.829 | [54] 0.916 | [55] 0.82 | [56] 0.89 | [57] 0.819 | [58] 0.896 | [60] 0.756 | [65] 0.909 | [67] 0.915 | [68] 0.932 | [69] 0.938 | [70] 0.932

Brc1ccc(-c2csc(-c3cccnc3)n2)cc1
active: [1] 0.879 | [8] 0.887 | [10] 0.854 | [12] 0.894 | [13] 0.847 | [14] 0.884 | [15] 0.624 | [16] 0.606 | [17] 0.561 | [18] 0.867 | [19] 0.872 | [21] 0.677 | [22] 0.875 | [23] 0.59 | [25] 0.456 | [26] 0.519 | [31] 0.305 | [34] 0.878 | [35] 0.603 | [38] 0.733 | [40] 0.864 | [41] 0.506 | [42] 0.655 | [44] 0.563 | [46] 0.88 | [47] 0.719 | [48] 0.873 | [49] 0.894 | [51] 0.893 | [52] 0.55 | [53] 0.846 | [56] 0.866 | [59] 0.54 | [61] 0.883 | [62] 0.533 | [63] 0.449 | [64] 0.46 | [65] 0.893 | [66] 0.679 | [67] 0.894 | [70] 0.871 | [71] 0.86
inactive: [2] 0.921 | [3] 0.898 | [4] 0.913 | [5] 0.904 | [6] 0.906 | [7] 0.916 | [9] 0.904 | [11] 0.741 | [20] 0.904 | [24] 0.704 | [27] 0.637 | [28] 0.695 | [29] 0.643 | [30] 0.899 | [32] 0.951 | [33] 0.735 | [36] 0.545 | [37] 0.835 | [39] 0.784 | [43] 0.767 | [45] 0.704 | [50] 0.751 | [54] 0.902 | [55] 0.702 | [57] 0.709 | [58] 0.792 | [60] 0.647 | [68] 0.903 | [69] 0.918
